Several values for one entry are separate records, joined by “and”; a condition that tells them apart may be missing. Identical values can stand only once. Results filed as inconclusive are left out. A structure can be active in one record and inactive in another. Activity calls are given as the source filed them. Unless noted, calls come from the whole dose curve; as a rule, active = well fitted curve in the direction sought with a large enough effect in the repeat runs; inconclusive = weak or mixed curves; inactive = no such curve, though single readings can be large; an effect the other way counts as inactive or inconclusive.

A short description of assay [1]: qHTS assay to identify small molecule agonists of the RXR signaling pathway - cell viability counter screen (AID 1159529). Note: nearly all actives have a fitted effect of over 50% in size. Note: potency is the fitted concentration of half-maximal effect. In short, it runs like this:
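Compounds dissolved in DMSO were pinned onto HEK 293T cells carrying a beta-lactamase reporter under RXR-alpha control and incubated 16 hr. Cytotoxicity was then quantified by CellTiter-Glo luminescence.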
On the technique in general: Quantitative high-throughput screening tests each substance at several concentrations.

Assay [2] can be described thus: qHTS assay to identify small molecule antagonists of the retinoid acid receptor (RAR) signaling pathway - cell viability counter screen (AID 1159551). Note: nearly all actives have a fitted effect of over 35% in size. The essentials:
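C3RL4 cells were seeded overnight at 37 C, then treated with compounds plus 1 uM (final) retinol for 6 h at 37 C. Viability was read as ATP by CellTiter-Glo luminescence after 30 min at room temperature.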

A short description of assay [3]: qHTS assay to identify small molecule antagonists of the estrogen related receptor (ERR) signaling pathway from Tox21 library - cell viability counter screen (AID 1224834). Note: nearly all actives have a fitted effect of over 30% in size. Note: potency is the fitted concentration of half-maximal effect. In short, it runs like this:
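ERR reporter cells were plated 6 h before compound addition, then exposed to test compounds in DMSO for 17.5 h at 37 C. Viability was read as CellTiter-Fluor fluorescence after a 30-minute incubation at 37 C.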

Assay [4] addresses Luciferin 4-monooxygenase (Photinus pyralis) (UniProt P08659). As to the kind of experiment: qHTS assay to identify small molecule inhibitors of firefly luciferase (AID 1224835). Note: nearly all actives have a fitted effect of over 25% in size. Note: potency is the fitted concentration of half-maximal effect. The essentials: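 Quantitative HTS format; KM concentrations of both substrates. Purified P. pyralis FLuc activity quantified from luminescence images.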
Assay [5] is described as follows: qHTS assay to identify small molecule agonists of the constitutive androstane receptor (CAR) signaling pathway - cell viability counter screen (AID 1224836). Note: series mostly up to about 92 µM; nearly all actives have a fitted effect of over 45% in size. The essentials:
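23 h treatment, 37 C, 5% CO2. Cell line: HepG2 stably expressing hCAR with a CYP2B6-2.2kb construct. Co-treatment: PK11195, 0.75 uM final. Read-out: CellTiter-Fluor fluorescence intensity.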

Assay [6] is described as follows: qHTS assay to identify small molecule antagonists of the constitutive androstane receptor (CAR) signaling pathway - cell viability counter screen (AID 1224837). Note: series mostly up to about 92 µM; nearly all actives have a fitted effect of over 45% in size. In short, it runs like this:
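HepG2 cells stably expressing hCAR and a CYP2B6-2.2kb reporter were plated and pre-incubated 4 hr at 37 C/5% CO2, then given compounds at 15 concentrations plus 50 nM CITCO (final). After 23 hr, viability was read by CellTiter-Fluor fluorescence.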

Assay [7] deals with Nuclear receptor subfamily 1 group I member 3 (Homo sapiens) (UniProt Q14994). Kind of assay: qHTS assay to identify small molecule antagonists of the constitutive androstane receptor (CAR) signaling pathway (AID 1224838). Note: nearly all actives have a fitted effect of over 40% in size. The essentials: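 HepG2 cells stably co-transfected with hCAR and a CYP2B6-2.2kb luciferase reporter were seeded 4 h before compound addition at 15 concentrations. Cells were stimulated with 50 nM CITCO (final) for 24 h at 37 C; luciferase luminescence was then read.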

The target is the same in assay [8]. As to the kind of experiment: qHTS assay to identify small molecule agonists of the constitutive androstane receptor (CAR) signaling pathway (AID 1224839). Note: series mostly up to about 92 µM; nearly all actives have a fitted effect of over 15% in size. The essentials: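 Compounds tested at 15 concentrations on HepG2 cells stably harbouring hCAR and CYP2B6-2.2kb reporter constructs, co-treated with PK11195 (0.75 uM final), 24 h at 37 C; luminescent reporter signal quantified.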

A short description of assay [9]: qHTS assay to identify small molecule antagonists of the estrogen related receptor signaling pathway with the pleiotropic PPARgamma coactivator (PGC) from Tox21 10K library - cell viability counter screen (AID 1224840; active = well fitted cell-killing curve with a large enough effect in the repeat runs, not every such curve was filed as active; note: nearly all actives have a fitted effect of over 40% in size; note: potency is the fitted concentration of half-maximal effect). In short, it runs like this: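 PGC/ERR cells were seeded at 2,000 cells/well and left 6 hours at 37 C/5% CO2 before pin-tool addition of compounds in DMSO. After 17.5 hours at 37 C, CellTiter-Fluor was added and fluorescence read 30 minutes later.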

Assay [10] addresses Thyrotropin receptor (Homo sapiens) (UniProt P16473). Kind of assay: qHTS assay to identify small molecule agonists of the thyroid stimulating hormone receptor (TSHR) signaling pathway (AID 1224843; calls by dose curve; note: nearly all actives have a fitted effect of over 45% in size). The essentials:
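Cell line HEK293 with TSHR; density 800/well. Exposure 30 min RT. Readout HTRF cAMP (cAMP-d2/anti-cAMP-cryptate), 1 h RT before reading.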

Assay [11] can be described thus: qHTS assay to identify small molecule agonists of the hypoxia (HIF-1) signaling pathway - cell viability counter screen (AID 1224844; calls by dose curve; note: nearly all actives have a fitted effect of over 50% in size; note: potency is the fitted concentration of half-maximal effect). In short, it runs like this:
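HRE-bla ME-180 cells in medium with 0.5% dialyzed FBS were preincubated 5 hrs at 37C, exposed to compounds for 17 hrs, then viability was read as CellTiter-Glo luminescence after 30 min at room temperature, in the reporter wells.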

Assay [12] is described as follows: qHTS assay to identify small molecule agonists of H2AX (AID 1224845; active = well fitted activation curve with a large enough effect in the signal ratio in the repeat runs, not every such curve was filed as active; the % refers to the signal ratio; note: potency is the fitted concentration of half-maximal effect). In short, it runs like this:
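Wild-type CHO-K1 cells plated overnight, then exposed 3 hr at 37C to compounds at 15 concentrations (0.76% DMSO). Lysed, then HTRF anti-pH2AX(S139)-cryptate/anti-H2AX-d2 detection after 24 hr at room temperature; emissions 665 and 620 nm.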

A short description of assay [13]: qHTS assay to identify small molecule agonists of the hypoxia (HIF-1) signaling pathway (AID 1224846; active = well fitted activation curve with a large enough effect in the signal ratio in the repeat runs, not every such curve was filed as active; the % refers to the signal ratio). The essentials: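 HRE-bla ME-180 cells (beta-lactamase reporter under hypoxia response element) were plated at 2,000 cells/well in medium with 0.5% dialyzed FBS, rested 5 hrs, then given compounds in DMSO for 17 hrs at 37C, 5% CO2. Reporter induction was read with CCF4-AM FRET substrate.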

Assay [14] addresses Retinoic acid receptor RXR-alpha (Homo sapiens) (UniProt P19793). As to the kind of experiment: qHTS assay to identify small molecule agonists of the RXR signaling pathway (AID 1159527; calls by dose curve; note: nearly all actives have a fitted effect of over 35% in size; note: potency is the fitted concentration of half-maximal effect). In short, it runs like this:
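Using 9-cis retinoic acid as the reference agonist, chemicals were tested in HEK 293T cells […] for 16 hr; substrate loading lasted 2 hr at room temperature.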

The nature of assay [15]: qHTS assay to identify small molecule antagonists of the retinoic acid receptor (RAR) signaling pathway (AID 1159552; note: nearly all actives have a fitted effect of over 50% in size; note: potency is the fitted concentration of half-maximal effect). The essentials: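 Test chemicals and DMSO controls were pin-transferred onto C3RL4 cells a day after seeding; retinol (1 uM final) followed at once. Luminescent reporter output was quantified after 6 hr of co-incubation and 30 min with detection reagent.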

Assay [16] is described as follows: qHTS assay to identify small molecule agonists of the retinoic acid receptor (RAR) signaling pathway (AID 1159553). The essentials: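 C3RL4 cells carrying a RARE luciferase reporter were plated overnight at 37 C, then exposed to compounds in DMSO for 6 hr at 37 C and 5% CO2. Luminescence was read 30 min after luciferase reagent addition at room temperature.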

Assay [17] is described as follows: qHTS assay to identify small molecule antagonists of the estrogen related receptor signaling pathway with the pleiotropic PPARgamma coactivator (PGC) from Tox21 10K library (AID 1224841; call rule not given here; note: actives are mostly falling curves and most rising ones were filed inactive; nearly all actives have a fitted effect of over 50% in size; note: potency is the fitted concentration of half-maximal effect). In short, it runs like this:
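PGC/ERR reporter cells were seeded at 2,000 cells/well and held 6 hours at 37 C/5% CO2 before pin-tool addition of compounds in DMSO. After 18 hours at 37 C, One-Glo was added and luminescence read after 30 minutes at room temperature.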

The nature of assay [18]: qHTS assay to identify small molecule agonists of the estrogen related receptor signaling pathway with the pleiotropic PPARgamma coactivator (PGC) from Tox21 10K library (AID 1224842). Note: nearly all actives have a fitted effect of over 15% in size. The essentials: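 PGC/ERR reporter cells (NTP line) were seeded 2,000 per well, rested 6 h at 37 C/5% CO2, then pin-dosed with compounds in DMSO for 18 h at 37 C; luciferase read by One-Glo luminescence after 30 min at room temperature.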

Sequence of Thyrotropin receptor (Homo sapiens) (P16473 whole entry, looked up): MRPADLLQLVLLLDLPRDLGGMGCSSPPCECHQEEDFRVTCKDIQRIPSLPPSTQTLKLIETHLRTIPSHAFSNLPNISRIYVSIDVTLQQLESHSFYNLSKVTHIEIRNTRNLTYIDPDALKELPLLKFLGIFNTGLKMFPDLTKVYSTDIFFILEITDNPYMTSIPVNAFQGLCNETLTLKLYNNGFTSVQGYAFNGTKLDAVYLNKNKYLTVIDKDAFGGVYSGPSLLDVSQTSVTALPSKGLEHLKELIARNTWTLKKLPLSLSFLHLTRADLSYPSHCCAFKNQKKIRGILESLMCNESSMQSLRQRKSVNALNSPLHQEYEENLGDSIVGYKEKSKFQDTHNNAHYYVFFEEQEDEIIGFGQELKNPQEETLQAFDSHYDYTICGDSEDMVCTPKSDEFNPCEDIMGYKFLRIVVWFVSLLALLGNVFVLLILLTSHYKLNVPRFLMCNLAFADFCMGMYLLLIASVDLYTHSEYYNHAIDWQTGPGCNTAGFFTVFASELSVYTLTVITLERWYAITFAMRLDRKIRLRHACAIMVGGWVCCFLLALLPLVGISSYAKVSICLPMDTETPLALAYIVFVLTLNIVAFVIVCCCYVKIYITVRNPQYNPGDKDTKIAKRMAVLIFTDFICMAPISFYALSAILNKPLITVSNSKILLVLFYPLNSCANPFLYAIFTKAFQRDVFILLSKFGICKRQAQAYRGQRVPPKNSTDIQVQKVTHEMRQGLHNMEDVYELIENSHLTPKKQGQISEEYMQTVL
Sequence of Luciferin 4-monooxygenase (Photinus pyralis) (P08659 whole entry, looked up): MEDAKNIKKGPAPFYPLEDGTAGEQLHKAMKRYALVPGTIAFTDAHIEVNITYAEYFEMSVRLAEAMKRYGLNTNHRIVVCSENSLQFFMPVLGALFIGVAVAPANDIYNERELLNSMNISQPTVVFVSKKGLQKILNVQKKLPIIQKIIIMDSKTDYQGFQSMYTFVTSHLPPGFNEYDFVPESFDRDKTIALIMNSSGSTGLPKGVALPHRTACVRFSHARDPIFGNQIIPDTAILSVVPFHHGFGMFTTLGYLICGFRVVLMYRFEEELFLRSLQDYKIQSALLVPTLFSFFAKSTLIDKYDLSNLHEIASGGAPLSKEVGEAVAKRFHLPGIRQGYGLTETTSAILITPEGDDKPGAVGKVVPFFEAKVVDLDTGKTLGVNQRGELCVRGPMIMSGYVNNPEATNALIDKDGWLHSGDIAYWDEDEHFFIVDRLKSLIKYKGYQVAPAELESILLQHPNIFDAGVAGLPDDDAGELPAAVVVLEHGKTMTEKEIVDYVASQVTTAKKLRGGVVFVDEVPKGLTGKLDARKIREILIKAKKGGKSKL
Sequence of Nuclear receptor subfamily 1 group I member 3 (Homo sapiens) (Q14994 whole entry, looked up): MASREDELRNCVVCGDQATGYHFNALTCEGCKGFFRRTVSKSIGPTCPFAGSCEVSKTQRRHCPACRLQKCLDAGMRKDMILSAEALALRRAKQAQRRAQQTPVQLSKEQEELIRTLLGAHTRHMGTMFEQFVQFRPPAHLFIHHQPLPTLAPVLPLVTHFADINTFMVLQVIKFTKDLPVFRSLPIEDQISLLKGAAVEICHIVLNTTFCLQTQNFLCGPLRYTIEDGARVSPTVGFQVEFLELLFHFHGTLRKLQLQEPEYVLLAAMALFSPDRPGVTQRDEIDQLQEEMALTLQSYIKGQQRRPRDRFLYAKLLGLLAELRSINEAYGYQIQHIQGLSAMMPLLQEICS
Sequence of Retinoic acid receptor RXR-alpha (Homo sapiens) (P19793 whole entry, looked up): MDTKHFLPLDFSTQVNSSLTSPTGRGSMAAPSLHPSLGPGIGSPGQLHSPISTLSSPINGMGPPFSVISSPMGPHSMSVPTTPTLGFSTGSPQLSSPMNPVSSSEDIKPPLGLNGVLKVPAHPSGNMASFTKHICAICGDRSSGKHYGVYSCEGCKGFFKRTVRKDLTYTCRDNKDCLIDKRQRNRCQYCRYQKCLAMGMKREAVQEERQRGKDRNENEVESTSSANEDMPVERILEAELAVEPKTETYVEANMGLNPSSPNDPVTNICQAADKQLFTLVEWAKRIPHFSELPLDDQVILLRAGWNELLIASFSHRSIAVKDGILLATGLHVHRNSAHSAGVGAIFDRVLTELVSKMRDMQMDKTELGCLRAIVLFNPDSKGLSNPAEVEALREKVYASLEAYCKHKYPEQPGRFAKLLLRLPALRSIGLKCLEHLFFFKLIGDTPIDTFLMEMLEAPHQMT

As to `CCCCC(CC)CO` (stereo unspecified), the Potency result in assay [1], in [3], in [4], in assay [5], in assay [6] and in [7] was “inactive” throughout. Moreover, the Potency entry in [8], in [9], in [10], in [11] and in [12] was “inactive” each time. Further, the compound was called inactive in assay [2] and in assay [13].
Turning to `FC(F)(F)c1ccc(Cl)c(Cl)c1`, the Potency entry in [14], in assay [1], in assay [3], in assay [4], in [5] and in assay [6] was “inactive” throughout. The Potency result in [9], in assay [10], in assay [11] and in [12] was “inactive” each time. For the same compound, the call in assay [2] and in [13] was inactive.
Turning to `OCc1cccnc1`, the Potency result in [14], in assay [1], in [3], in [4], in assay [5] and in assay [6] was “inactive” in each case. The Potency result in [9], in assay [11] and in [12] was “inactive” each time. Besides, the compound was classed as inactive in assay [2].
As for `CCCCCCCCCCCCOCCO`, the Potency result in assay [1], in assay [15], in assay [3], in assay [5], in [6] and in assay [7] was “inactive” throughout. In addition, the Potency result in assay [8], in assay [9], in assay [10], in assay [11] and in assay [12] was “inactive” throughout. Moreover, the compound was called inactive in [2] and in assay [13]. In addition, the Potency in assay [4] is 25.2 µM (active) and 30.9 µM (active).
Consider `CCc1ccc(CCOc2ccc(CC3SC(=O)NC3=O)cc2)nc1` (stereo unspecified), for which the Potency entry in assay [1], in assay [3], in assay [5], in assay [6], in assay [7] and in assay [8] was “inactive” in each case. Further, the Potency entry in assay [9], in assay [11] and in assay [12] was “inactive” in each case. Further, the compound was classed as inactive in [2] and in assay [13]. For the same compound, in assay [4], the Potency was 31.7 µM (active) and 24.5 µM (active).
With `CCCCCC/C(C=O)=C\c1ccccc1`, the Potency entry in assay [1], in assay [15], in [16], in [3], in [5] and in assay [6] was “inactive” in each case. Moreover, the Potency result in [7], in [8], in assay [9], in [10], in assay [11] and in [12] was “inactive” each time. Also, the outcome in assay [2] and in assay [13] was inactive.
In the case of `c1c[nH]cn1`, the Potency entry in assay [1], in assay [16], in [3], in [4], in assay [5] and in assay [6] was “inactive” in each case. For the same compound, the Potency entry in assay [9], in assay [11] and in assay [12] was “inactive” throughout. For the same compound, the compound was called inactive in [2] and in [13].
On to `O=S(=O)(O)c1ccc2ccccc2c1`, for which, in assay [14], the Potency was 11 µM (active). Besides, the Potency entry in assay [1], in assay [3], in assay [4], in assay [5], in assay [6] and in assay [9] was “inactive” throughout. In addition, the Potency entry in assay [10], in assay [11] and in [12] was “inactive” each time. Further, the compound was called inactive in assay [2] and in [13].
Take `O=C(O)c1ccc2c(c1)C(=O)OC2=O`: the Potency result in assay [1], in [16], in assay [3], in assay [4], in [5] and in [6] was “inactive” each time. The Potency entry in [9], in assay [10], in [11] and in assay [12] was “inactive” throughout. In addition, the outcome in assay [2] and in [13] was inactive.
Turning to `C#C[C@]1(O)CC[C@H]2[C@@H]3CCC4=CC(=O)CC[C@@H]4[C@H]3CC[C@@]21C`, the Potency entry in assay [1], in [16], in [3], in assay [4], in assay [5] and in assay [6] was “inactive” each time. For the same compound, the Potency entry in assay [8], in assay [9], in assay [10] and in assay [11] was “inactive” throughout. Further, in assay [2], the call was inactive. Besides, the Potency in assay [15] is 27.3 µM (active) and 11.9 µM (active); in [12], 28.4 µM (active) and 19.6 µM (active).
With `C=C(C)C(=O)O[C@H]1C[C@@H]2CC[C@@]1(C)C2(C)C`, the Potency entry in assay [14] and in [10] was “inactive” each time. Further, the Potency was 15.4 µM (active) and inactive in assay [1]; 8.58 µM (active) and inactive in assay [3]; 19.9 µM (active) and inactive in assay [4]; 13.6 µM (active) and inactive in [9]; 60.8 µM (active) and inactive in assay [17]; 1.94 µM (active) and inactive in assay [11]. Further, the Potency in assay [12] is 2.24 µM (active) and inactive. Moreover, the compound was called inactive in [2], in assay [18] and in assay [13].
Take `CC(C)CC(=O)CC(C)C`: the Potency result in assay [14], in assay [1], in assay [3], in assay [4], in assay [5] and in assay [6] was “inactive” throughout. The Potency entry in assay [9], in [17], in assay [11] and in assay [12] was “inactive” in each case. Further, the outcome in assay [2], in assay [18] and in assay [13] was inactive.
On to `O=C(OCCOCCOC(=O)c1ccccc1)c1ccccc1`, for which the Potency result in [1], in assay [16], in assay [3], in assay [4], in assay [5] and in assay [6] was “inactive” each time. For the same compound, the Potency result in assay [7], in assay [8], in assay [9], in [11] and in assay [12] was “inactive” each time. For the same compound, the outcome in [2] and in assay [13] was inactive.

Source of the values: PubChem BioAssay (Tox21).
